Source: PubChem BioAssay (National Center for Advancing Translational Sciences (NCATS))
An excerpt weighted towards active compounds, which were near 19% of everything screened.
IL1B secr inh = qHTS for Inhibitors of Inflammasome Signaling: IL-1-beta AlphaLISA Primary Screen; activity change, % at 57.5 µM; AID 743279, 2014; THP-1 LPS/ATP IL-1B secretion, AlphaLISA, 16 h; hits give low values; actives 4.7% (n = 360,000); in the data active = activity change below about -50%; inconclusive = mostly about -30% to -49%; also: % is scaled to controls: 0 for no effect and ±100 for the full control effect
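Secreted IL-1B measured by AlphaLISA bead assay after 16 h compound exposure of THP-1 cells; compounds (final up to 57.5 uM) added 1 h before LPS (250 ng/mL) and ATP (1.25 mM) stimulation; lower signal means less secretion.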
DT40 TDP1 no CPT = qHTS for Inhibitors of human tyrosyl-DNA phosphodiesterase 1 (TDP1): qHTS in cells in absence of CPT. DT40 Tdp1-/- hTDP1 cells, no CPT, ATP luminescence, 48 h. Potency, µM (highest dose often 46.2 µM), for the others: at the highest dose activity change, negative = growth inhibition, usual class: inhibitors. actives 15% (n = 420,000); also: potency is read from the fitted curve at half-maximal effect; % is scaled to controls: 0 for no effect and ±100 for the full control effect; nearly all actives have a fitted effect of over 55% in size
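Growth kinetics read by CellTiter-Glo luminescence after ≥48 hr at 37 °C. Cells: DT40 Tdp1-/- stably carrying human TDP1, 400 per well, compound exposure in the absence of CPT (DMSO vehicle).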
TDP1 inh = qHTS Assay for Inhibitors of Tyrosyl-DNA Phosphodiesterase (TDP1); Tyrosyl-DNA phosphodiesterase 1 (Homo sapiens), Q9NUW8; recombinant TDP1, AlphaScreen DNA substrate cleavage; Potency, µM (top dose mostly 130 µM), inactives show top-dose activity change, negative = inhibition, usual class: inhibitors; actives 0.28% (n = 350,000); AID 485290, 2010; also: potency is read from the fitted curve at half-maximal effect; % is scaled to controls: 0 for no effect and ±100 for the full control effect; nearly all actives have a fitted effect of over 40% in size
Target sequence (Q9NUW8 whole entry, looked up): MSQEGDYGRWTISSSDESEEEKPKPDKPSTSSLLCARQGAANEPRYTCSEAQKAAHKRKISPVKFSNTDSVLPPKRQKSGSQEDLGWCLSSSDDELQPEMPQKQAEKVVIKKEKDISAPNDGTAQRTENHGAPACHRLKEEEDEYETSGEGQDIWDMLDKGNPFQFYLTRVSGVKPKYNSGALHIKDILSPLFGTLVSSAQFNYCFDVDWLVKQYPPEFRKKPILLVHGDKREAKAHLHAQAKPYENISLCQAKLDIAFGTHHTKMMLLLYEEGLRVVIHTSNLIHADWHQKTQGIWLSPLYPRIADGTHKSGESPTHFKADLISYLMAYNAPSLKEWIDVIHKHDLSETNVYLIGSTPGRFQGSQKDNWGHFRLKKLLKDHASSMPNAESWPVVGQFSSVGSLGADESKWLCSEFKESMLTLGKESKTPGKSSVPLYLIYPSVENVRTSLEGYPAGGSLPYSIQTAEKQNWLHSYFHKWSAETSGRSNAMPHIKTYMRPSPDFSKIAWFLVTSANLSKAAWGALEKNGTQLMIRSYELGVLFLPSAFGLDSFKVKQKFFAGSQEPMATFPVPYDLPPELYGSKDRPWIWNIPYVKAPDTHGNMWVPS
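Here, a 5' biotin and 3' phosphotyrosine-FITC DNA oligonucleotide reports Tdp1 activity: intact substrate bridges AlphaScreen beads, while cleavage leaves a 3' phosphate and drops signal. All incubations at room temperature.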
HepG2 viability = qHTS for Inhibitors of TGF-b: Cytotox Counterscreen. HepG2 CAGA-GFP viability, ATP luminescence, 18 h. Potency, µM (highest dose often 46.1 µM), for the others: top-dose activity change, negative = cytotoxicity, usual class: cytotoxic. actives 0.76% (n = 410,000). AID 588856, 2011; also: potency is read from the fitted curve at half-maximal effect
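CellTiter-Glo luminescence gave cytotoxicity after 18 hours at 37 degrees C. The cells were HepG2 CAGA-GFP in 1% FBS DMEM, stimulated with 500 pg/mL TGF-beta after compound addition. %Activity was normalised to no-cell wells (complete cell-killing) and DMSO (no toxicity), and curves were fitted and classified.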
TDP1 cell CPT = qHTS for Inhibitors of human tyrosyl-DNA phosphodiesterase 1 (TDP1): qHTS in cells in presence of CPT; chicken DT40 Tdp1-/-;hTDP1 cells + 20 nM CPT, ATP luminescence, 48 h; Potency, µM (highest dose often 46.2 µM), inactives show at the top dose activity change, negative = growth inhibition, most hits filed as inhibitors; actives 12% (n = 420,000); AID 686979, 2013; also: potency is read from the fitted curve at half-maximal effect; % is scaled to controls: 0 for no effect and ±100 for the full control effect; nearly all actives have a fitted effect of over 55% in size
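Chicken DT40 Tdp1-/- cells stably complemented with human TDP1 were seeded at 400 cells/well in medium containing 20 nM camptothecin, exposed to pin-transferred compounds, and grown at 37 °C for at least 48 hr. Viability was read as ATP luminescence.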
TGFb inhibitor = qHTS for Inhibitors of TGF-b; HepG2 CAGA-GFP TGF-b/SMAD3 reporter, GFP fluorescence, 18 h; TGF-beta stimulated, 500 pg/mL final; Potency, µM (titrated, usually from 46.1 µM), inactives show top-dose activity, negative = inhibition, most hits filed as inhibitors; actives 1.2% (n = 410,000); AID 588855, 2011; also: potency is read from the fitted curve at half-maximal effect; % is scaled to controls: 0 for no effect and ±100 for the full control effect; nearly all actives have a fitted effect of over 65% in size
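Per well, imaged GFP fluorescence of HEPG2 CAGA-GFP cells gives the signal; cells get compound, then TGF-beta (500 pg/mL final), 18 h at 37 degrees C; %Activity versus -TGF-beta and +DMSO controls.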
* marks the source's active call; other numbers are inactive results; ? = inconclusive; . = no result given; ! = not confirmed by another sample; [ ] = dose if it differs, or a comment. Unless noted, calls follow the shape of the dose curve; as a rule, active = well fitted curve in the direction sought with a large enough effect; inconclusive = small, poorly fitted or top-dose-only effect, or another doubt; inactive = no such curve, though single readings can be large; an effect the other way counts as inactive or inconclusive.

SMILES	IL1B secr inh	DT40 TDP1 no CPT	TDP1 inh	HepG2 viability	TDP1 cell CPT	TGFb inhibitor
COc1ccc(C2c3c(n(C)c4ccccc34)C(=O)N2CC(=O)Nc2ccc(C)c(Cl)c2)cc1 (stereo not drawn)	.	?	6%	-22%	?	-23%
COc1ccc(Cl)cc1C(=O)NNC(=O)CNC(=O)c1ccco1	7	0%	0%	-8%	-10%	-13%
O=C(CCSCc1ccccc1F)N1CCN(c2ccccn2)CC1	16	-22%	4%	-30%	-17%	-4%
CC[C@]1(O)C[C@H]2CN(CCc3c([nH]c4ccccc34)[C@@](C(=O)OC)(c3cc4c(cc3OC)N(C=O)[C@H]3[C@@](O)(C(=O)OC)[C@H](OC(C)=O)[C@]5(CC)C=CCN6CC[C@]43[C@@H]65)C2)C1	.	0.24µM*!	2%	-6%	0.24µM*	0.56µM*
C[C@@H]1CN([C@@H](C)CO)C(=O)c2cc(N(C)C)ccc2O[C@@H](C)CCCCO[C@@H]1CN(C)S(=O)(=O)c1cccs1	26	16µM*	.	39%	18µM*	5%
O=C(OCc1cc(=O)n2ccsc2n1)c1ccc(O)cc1O	-26	-17%	-1%	-1%	-20%	17%
O=C(c1ccco1)N1CCN(Cc2cn[nH]c2-c2cccc3ccccc23)CC1	-16	23µM*	.	25%	?	17%
O=C(CC1C[C@H](C(=O)N2CCCCC2)[C@@]2(CCc3ccccc3)c3[nH]c4ccccc4c3CCN2C1=O)NCCC1=CCCCC1 (stereo partly drawn)	-17	?	2%	5%	?	11%
O=C(NCc1ccco1)c1cc2cc3ccc(Cl)cc3nc2o1	19	?	5%	-4%	?	-3%
Oc1ccc(C(c2nnnn2C2CCCC2)N2CCc3ccccc3C2)cc1 (stereo not drawn)	7	21µM*	3%	-11%	?	-6%
Cc1ccc(-n2ncc(C(=O)NCCCN3CCc4ccccc4C3)c2C2CCN(C(=O)OC(C)(C)C)CC2)c(C)c1	.	21µM*	4%	-80%	21µM*	?
COC(=O)C1=C(C)N(CCc2cc(OC)c(OC)c(OC)c2)C(=O)N[C@H]1c1ccc(Br)cc1	.	.	4%	.	.	.
CCc1cc2c(=O)c(-c3cnn(-c4ccccc4)c3)c(C)oc2cc1OCC(=O)Nc1ccc(F)c(F)c1	0	9.2µM*	4%	8%	15µM*	-2%
Cc1nc2nncn2c(NCc2ccc(F)cc2)c1C	.	4.1µM*	0%	-5%	5.2µM*	?
CCc1nc2c(OCc3cc(Cl)cc(Cl)c3)cccn2c1N(C)C(=O)c1cccc(OC)c1	-56*	?	.	-36%	?	?
COc1cccc(N2CCN(C(=O)C3Cc4ccccc4N3C(C)=O)CC2)c1 (stereo not drawn)	.	-26%	1%	-6%	?	-23%
CC1CCCCN1Cc1c(O)ccc2c(=O)c(-c3ccc(Cl)cc3)coc12 (stereo not drawn)	?	18µM*	-3%	-4%	7.3µM*	2%
